A short description of assay [1]: qHTS assay to identify small molecule agonists of the vitamin D receptor (VDR) signaling pathway - cell viability counter screen (AID 743224). Further: nearly all actives have a fitted effect of over 50% in size. Further: potency means the concentration at half of the fitted maximal effect. As to conditions: VDR-bla HEK293T viability, CellTiter-Glo luminescence, 16 h; series mostly up to 62.6 µM. In a few lines: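 Cytotoxicity counter screen: VDR-bla cells, 16 h compound exposure at 37C, 5% CO2; CellTiter-Glo luminescence, 30 min RT, same wells as bla read.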
(In general: In qHTS, concentration-response curves come from the screen itself.)

Assay [2] can be described thus: qHTS assay to identify small molecule antagonists of the vitamin D receptor (VDR) signaling pathway - cell viability counter screen (AID 743225). Further: nearly all actives have a fitted effect of over 50% in size. As to conditions: VDR-bla HEK293T viability, CellTiter-Glo luminescence, 16 h; series mostly up to 61 µM. In a few lines:
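VDR-bla HEK 293T cells, 4 h pre-incubation at 37C, then compound plus 1-alpha,25-dihydroxyvitamin D3 (3 nM final) for 16 h. After the beta-lactamase FRET read, CellTiter-Glo was added to the same wells; luminescence after 30 min at room temperature.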

Assay [3] in a line: qHTS assay to identify small molecule agonists of the NFkB signaling pathway (AID 1159509; active means well fitted curve in the direction sought with a large enough effect in the signal ratio in the repeat runs, not every such curve was filed as active; the % refers to the signal ratio). Conditions: NFkB-bla ME-180 cells, beta-lactamase FRET ratio, 5 h; series mostly up to 61 µM. The method in brief:
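Pathway activation was measured in ME-180 cells stably expressing beta-lactamase under NF-kB response element control. Substrate cleavage was read as the 460/530 nm emission shift after 5 hr compound incubation.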

Assay [4] is described as follows: qHTS assay to identify small molecule agonists of the endoplasmic reticulum stress response signaling pathway (AID 1159516; active means well fitted activation curve with a large enough effect in the signal ratio in the repeat runs, not every such curve was filed as active; the % refers to the signal ratio). As to conditions: ESRE-bla HeLa, ER stress beta-lactamase reporter, 5 h; series mostly up to 61 µM. The method in brief:
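HeLa ESRE-bla reporter line; cpd 5 h, 37 C/5% CO2; LiveBLAzer B/G FRET substrate 2 h RT; ex 405, em 460/530 nm.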

Assay [5] in a line: qHTS assay to identify small molecule agonists of the endoplasmic reticulum stress response signaling pathway - cell viability counter screen (AID 1159517; calls by dose curve; further: nearly all actives have a fitted effect of over 50% in size; further: potency means the concentration at half of the fitted maximal effect). Conditions: ESRE-bla HeLa viability, CellTiter-Glo luminescence, 5 h; series mostly up to 61 µM. The method in brief: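 Cpd-treated ESRE-bla HeLa (5 hr, 37 C) → LiveBLAzer 2 hr RT → CellTiter-Glo 30 min RT → luminescence.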

Assay [6] has as its target Nuclear receptor ROR-gamma (Homo sapiens) (UniProt P51449). Description: qHTS assay to identify small molecule antagonists of the retinoid-related orphan receptor gamma (ROR-gamma) signaling pathway (AID 1159521; further: nearly all actives have a fitted effect of over 50% in size; further: potency means the concentration at half of the fitted maximal effect). As to conditions: Tet-on RORgamma CHO cells, RORE-luciferase, 16 h; series mostly up to 92.4 µM. The method in brief:
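Tet-on RORγ CHO cells carrying a ROR response element–luciferase reporter were pretreated with compounds for 2 h, then induced with 1 uM (final) doxycycline hyclate for 16 h at 37 C. Antagonism was read as decreased ONE-Glo luminescence.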

Assay [7] in a line: qHTS assay to identify small molecule agonists of the AP-1 signaling pathway - cell viability counter screen (AID 1159525; calls by dose curve; further: nearly all actives have a fitted effect of over 55% in size). Conditions: ME-180 (cervical carcinoma) AP-1-bla cells viability, ATP luminescence, 5 h; series mostly up to 76.8 µM. The method in brief:
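Each titration point was normalised to DMSO and tetra n-octyl ammonium bromide controls. The read was Cell Titer Glo luminescence after 30 min at RT, following 5 h compound exposure of ME-180 AP-1-bla cells at 37 °C.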

The target of assay [8] is Retinoic acid receptor RXR-alpha (Homo sapiens) (UniProt P19793). Description: qHTS assay to identify small molecule agonists of the RXR signaling pathway (AID 1159527; calls by dose curve; further: nearly all actives have a fitted effect of over 35% in size). As to conditions: HEK293T RXRa-UAS-bla, beta-lactamase ratio, 16 h; series mostly up to 76.8 µM. The method in brief: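 GeneBLAzer RXR-alpha-UAS-bla HEK 293T cells in medium with 2% charcoal-stripped FBS, pre-incubated 5 hr at 37 C, then exposed to compounds 16 hr. Beta-lactamase reporter read by FRET substrate, 2 hr room temperature, 460/530 nm emission.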

The nature of assay [9]: qHTS assay to identify small molecule agonists of the RXR signaling pathway - cell viability counter screen (AID 1159529). Further: nearly all actives have a fitted effect of over 50% in size. Further: potency means the concentration at half of the fitted maximal effect. As to conditions: RXR-alpha-bla HEK293T viability, CellTiter-Glo, 16 h; series mostly up to 76.8 µM. The method in brief:
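RXR-alpha-UAS-bla HEK 293T cells in medium with 2% charcoal-stripped FBS were preincubated 5 hr, then exposed to compounds for 16 hr at 37 C. Viability was read as CellTiter-Glo luminescence after 30 min at room temperature.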

Assay [10] in a line: qHTS assay to identify small molecule antagonists of the retinoid-related orphan receptor gamma (ROR-gamma) signaling pathway - cell viability counter screen (AID 1159520). Further: nearly all actives have a fitted effect of over 50% in size. Further: potency means the concentration at half of the fitted maximal effect. As to conditions: Tet-on RORgamma CHO cells viability, ATP luminescence, 16 h; series mostly up to 92.4 µM. The method in brief:
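Tet-on ROR gamma CHO cells (1,000/well) were plated 4 hr, given compounds in DMSO for 2 hr at 37 C, then induced with 1 uM final doxycycline for 16 hr. Viability was read as ATP by CellTiter-Glo luminescence after 30 min.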

Assay [11] is described as follows: qHTS assay to identify small molecule antagonists of the retinoid acid receptor (RAR) signaling pathway - cell viability counter screen (AID 1159551). Further: nearly all actives have a fitted effect of over 35% in size. As to conditions: C3RL4 cells viability, ATP luminescence (CellTiter-Glo), 6 h; series mostly up to 92.4 µM. In a few lines:
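C3RL4 RARE-luciferase line; cpds + retinol 1 uM final, 6 h, 37 C/5% CO2; CellTiter-Glo ATP luminescence, 30 min RT.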

Assay [12] is described as follows: qHTS assay to identify small molecule antagonists of the retinoic acid receptor (RAR) signaling pathway (AID 1159552). Conditions: C3RL4 RARE luciferase reporter, retinol-stimulated, 6 h; series mostly up to 92.4 µM. The method in brief: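 RARE-luc C3RL4 cells; cpds + 1 uM (final) retinol, 6 hr, 37 C/5% CO2; luciferase reagent, 30 min RT, luminescence readout. Inhibitors of retinol-driven signal scored.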

Several values for one entry are separate records, joined by “and”; a condition that tells them apart may be missing. Equal values may be shown once. Results filed as inconclusive are left out. The source holds several records for some structures; these can differ, active in one and inactive in another. Activity calls are given as the source filed them. Unless noted, the call rests on the fitted dose curve; in most records, active means well fitted curve in the direction sought with a large enough effect in the repeat runs; inconclusive means weak or mixed curves; inactive means no such curve, though single readings can be large; an effect the other way counts as inactive or inconclusive.

Sequence of Retinoic acid receptor RXR-alpha (Homo sapiens) (P19793 whole entry, looked up): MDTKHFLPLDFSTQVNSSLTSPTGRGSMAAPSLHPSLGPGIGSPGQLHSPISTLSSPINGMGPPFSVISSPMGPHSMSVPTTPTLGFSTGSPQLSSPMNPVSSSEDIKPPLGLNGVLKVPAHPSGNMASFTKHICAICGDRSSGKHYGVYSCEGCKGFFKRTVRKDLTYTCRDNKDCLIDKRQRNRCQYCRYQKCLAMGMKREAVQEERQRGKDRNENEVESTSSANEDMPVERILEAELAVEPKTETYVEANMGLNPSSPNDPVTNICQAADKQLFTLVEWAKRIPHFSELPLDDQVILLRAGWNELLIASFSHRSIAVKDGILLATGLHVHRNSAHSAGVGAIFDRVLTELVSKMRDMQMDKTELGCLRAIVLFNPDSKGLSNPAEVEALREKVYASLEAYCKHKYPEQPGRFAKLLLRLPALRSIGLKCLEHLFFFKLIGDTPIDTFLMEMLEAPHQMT

Consider `CCC(COC(=O)c1cc(OC)c(OC)c(OC)c1)(c1ccccc1)N(C)C` (configuration not stated), for which the Potency result in assay [1], in [2], in assay [5], in assay [6], in assay [7] and in assay [8] was “inactive” in each case. In [9], the Potency result is “inactive”. In addition, the result in assay [3] and in assay [4] was inactive.
With `C=CC(=O)OCCCCO`, the Potency result in [1], in assay [2], in assay [10], in assay [7], in assay [8] and in [9] was “inactive” throughout. Further, the result in assay [3] and in assay [4] was inactive.
For `O=C(CCl)c1ccc(Cl)cc1Cl`, the Potency result is “inactive and 18.8 µM (active)” in assay [1]; 10.7 µM (active) in assay [5]; 11.9 µM (active) in assay [10]; 10.6 µM (active) in assay [6]; “inactive and 13.4 µM (active)” in [9]; 1.88 µM (active) in [12]. Besides, the Potency result in assay [2], in [7] and in assay [11] was “inactive” in each case. In addition, the outcome in assay [3] was inactive.
